Our source for the z-score values is PubChem BioAssay.

Molecules are shown by their SMILES.

The assay can be described thus: basal HepG2 mitochondrial membrane potential changes, profiling panel, cell-based, JC-1 fluorescence, 24 h, 100 nL compound (AID 1167). Further: test concentration not given here. The note with it: higher = more signal.
In turn, `CO[C@H]1COC(=O)[C@@H]2CCCN2C(=O)CC=C[C@@H](C)[C@H](OC)COC(=O)CC=C[C@@H]1C` displayed a z-score of 1.23. Under `CC(C)CON=C1C[C@@H](O)[C@@H](O)[C@@H]2[C@@H]3C(=O)N([C@@H](C)c4ccccc4)C(=O)[C@@H]3CC[C@H]12` stands 0.658; under `O=C1[C@H]2[C@H]3[C@H](O)[C@H](O)CC(=NOC[C@@H](O)COCc4ccco4)[C@@H]3CC[C@H]2C(=O)N1c1ccc(F)cc1F`, 0.42.

On to `CO[C@@H]1COC(=O)CCC[C@@H](C)[C@H](OC)COC(=O)CCC[C@H]1C`, for which the z-score is -0.075. In the case of `C=CC[C@@H]1C=C[C@H](ON=C[C@@H](OC)[C@H](C)C=CCC(=O)OC)[C@@H](CO)O1` it was -0.0676; in that of `CCCC[C@@H](O)C1=C(C)C[C@H]2C(=O)N(Cc3ccccc3)C(=O)[C@H]2[C@H]1CO`, 0.579. Under `CC(CCN1CCc2nc(-c3ccccc3)c(-c3ccccc3)cc2C1)=NO[C@H](C)c1cn([C@@H]2COC[C@H]2O)nn1` stands 1.34; under `CC(C)[C@H](NC(=O)OC(C)(C)C)[C@@H](O)CC(=O)OC(C)(C)C`, 0.251. In the case of `CCOC(=O)C[C@H]1[C@H](OC(=O)c2ccc(C(=O)c3ccccc3)cc2)[C@@H](NC(=O)c2ccc(-c3ccccc3)cc2)c2cc(OCCCO)ccc2N1C(=O)c1ccc2ccccc2n1` it was 1.92; in that of `CCCNC(=O)OC[C@H]1O[C@H](CCON=C[C@@H](OC)[C@H](C)C=CCC(=O)OC)C=C[C@@H]1Oc1ccc(OC)cc1`, -0.12; in that of `CCOC(=O)CCN1C(=O)[C@H]2[C@H]3[C@H](O)[C@H](O)CC(=NNC(=O)OCc4ccc(OC)cc4)[C@@H]3CC[C@H]2C1=O`, -0.547. On to `COc1ccc(O[C@H]2C=C[C@@H](c3ccccc3)O[C@@H]2COC(=O)CCC(C)=NOC[C@@H](C)[C@H](OCc2ccccc2)C(C)C)cc1`, for which the z-score was 0.577. Under `O=C1[C@H]2[C@H]3[C@H](O)[C@H](O)CC(=NOCc4ccccc4)[C@H]3CC[C@H]2C(=O)N1C[C@@H]1CCCO1` stands -0.528; under `O=C1O[C@@H](c2ccccc2)[C@@H](c2ccccc2)N2[C@@H](c3ccc(OCCO)cc3)[C@]3(C(=O)Nc4ccc(C#CCCO)cc43)[C@@H](C(=O)N3CCCCCCC3)[C@H]12`, 0.523; under `CCCCc1nc2c(c3c1C[C@H](C)OC3)CN(CCC(C)C)CC2`, 2.01.

Regarding `O=C1C2=CC[C@H]3C(=O)N(Cc4ccc5c(c4)OCO5)C(=O)[C@H]3[C@H]2[C@H](O)[C@@H]2O[C@H]12`, the z-score was -0.275. Under `O=C1CCCC=C1C(O)CCOCc1ccccc1` (centres undefined) stands -0.667; under `COCCCNC(=O)[C@]1(CCC(=O)OC(C)(C)C)N=C(c2ccc(OCCCO)cc2)O[C@@H]1c1ccccc1N=[N+]=[N-]`, 1.75. Under `COC(=O)[C@@H]1CCCN1C(=O)[C@@H](C)CO` stands -0.952. In the case of `COc1ccc([Si](C)(C)[C@H]2[C@H](CCO)O[C@@]3(C(=O)N(Cc4cccc(NC(=O)[C@H](C)O)c4)c4ccccc43)[C@@H]2C)cc1` it was -2.89. For `CCOC(=O)CCN1C(=O)[C@H]2[C@H]3[C@H](O)[C@H](O)CC(=NOC[C@@H](O)COCc4ccco4)[C@@H]3CC[C@H]2C1=O`, the z-score was -0.906. In the case of `CC(CCN1CCCCc2nc(C)c(C)cc21)=NOC(C)CN1CCCCc2nc(C)c(C)cc21` (centres undefined) it was 3.61. In the case of `COCCOC(=O)N1C(=O)[C@@]2(c3cc(C#CC4(O)CCCCCC4)ccc31)[C@H](c1ccc(OCCO)cc1)N1[C@H](c3ccccc3)[C@H](c3ccccc3)OC(=O)[C@H]1[C@@H]2C(=O)NC[C@H](O)c1ccccc1` it was -1.67. In the case of `CC(C)NC(=O)[C@@]1(C)c2ccccc2C(=O)N(Cc2cc(F)cc(C(F)(F)F)c2)[C@H]1c1ccc(CO)cc1` it was 0.863; in that of `O=C1[C@H]2[C@H]3[C@H](O)[C@H](O)CC(=NO[C@@H]4O[C@H](CO)[C@@H](O)[C@H](O)[C@H]4O)[C@H]3CC[C@H]2C(=O)N1Cc1ccc2c(c1)OCO2`, -0.102; in that of `O=C1[C@H]2[C@H]3[C@H](O)[C@H](O)CC(=NOCc4ccccc4)[C@H]3CC[C@H]2C(=O)N1c1cccc(Oc2ccccc2)c1`, -0.988. In the case of `C[C@H](c1ccccc1)N1C(=O)[C@H]2[C@@H]3C(=CC[C@H]2C1=O)C(=O)[C@H]1O[C@H]1[C@H]3O`, the z-score came out at 1.02. Under `Cc1cc2c(nc1C)CCCN2CC(C)ON=C1[C@H]2CCn3c(=O)n(-c4ccccc4)c(=O)n3[C@H]2[C@H](O)[C@@H]2O[C@H]12` (some centres undefined) stands -0.788. As to `C#CCCCON=C1C[C@@H](O)[C@@H](O)[C@@H]2[C@@H]3C(=O)N([C@@H](C)c4ccccc4)C(=O)[C@@H]3CC[C@H]12`, the z-score amounted to 0.359.
